Our source for the inhibition values is PubChem BioAssay.

Structures are written as SMILES. Unmarked numbers belong to inactive results. The rule behind the calls is not given here.

The experiment deals with Pantothenate synthetase (Mycobacterium tuberculosis (strain ATCC 25618 / H37Rv)) (UniProt P9WIL5). Briefly: Coupled enzyme confirmation of inhibitors against recombinant Mtb PanC (AID 375).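 Note: 0% = full reaction with vehicle and 100% = no enzyme background.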 The following applies: coupled enzyme assay; at 10 µM, hits give high values.
Pantothenate synthetase (Mycobacterium tuberculosis (strain ATCC 25618 / H37Rv)), sequence (P9WIL5 whole entry, looked up): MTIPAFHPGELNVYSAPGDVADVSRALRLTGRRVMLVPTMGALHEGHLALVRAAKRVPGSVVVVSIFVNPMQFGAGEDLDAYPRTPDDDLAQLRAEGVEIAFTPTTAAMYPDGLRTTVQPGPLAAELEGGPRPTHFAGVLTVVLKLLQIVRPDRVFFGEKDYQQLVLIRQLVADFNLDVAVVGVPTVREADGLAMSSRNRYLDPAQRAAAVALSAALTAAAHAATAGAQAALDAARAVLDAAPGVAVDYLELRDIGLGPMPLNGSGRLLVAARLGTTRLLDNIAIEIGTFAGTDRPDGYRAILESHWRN
Regarding `O=C(c1ncn[nH]1)N1CCN(c2nc(-c3ccccc3)cs2)CC1`, the inhibition – broadly, the share of the control response that was lost under treatment – is 5%.
In the case of `O=C(CSc1nc(-c2ccccc2)cs1)NC(=O)NCc1ccco1`, the inhibition is 0%.
The result for `O=S(=O)(c1ccc(F)c(Cl)c1)N1CCCC1` reads 0%.
The result for `CNC(=O)c1nnn(Cc2ccccc2)c1NC(C)=O` reads 2%.
Take `O=C1c2ccccc2C(Nc2ccc3nc(-c4cccnc4)[nH]c3c2)N1Cc1ccco1` (stereo not given): the inhibition is 0%.
The result for `c1ccc(Nc2ccccc2Nc2ccccn2)nc1` reads 0%; that for `O=C(NCCN1CCOCC1)c1ccc2c(c1)N(Cc1ccccc1F)C(=O)CS2`, 0%.
The result for `COc1ccc(-n2ccnc2SCC(=O)NCc2ccc3c(c2)OCO3)cc1` reads 1%; that for `COc1ccccc1CCNC(=O)C1CCCO1` (stereo not given), 0%.
The result for `CNC(=O)c1c(O)c2cccc3c2n(c1=O)CC3` reads 1%; that for `CCS(=O)(=O)c1nc2ccccc2n1CC(=O)N1CCOCC1`, 0%; that for `CCOC(=O)c1ccc(NS(=O)(=O)c2ccc3c(c2)CCCN3C(C)=O)cc1`, 0%.
Take `O=C(CSc1nnc(-c2ccccc2Br)o1)Nc1cccc2ccccc12`: the inhibition is 2%.
`CC(=O)N(c1ccc(N(C(C)=O)S(=O)(=O)c2cccs2)cc1)S(=O)(=O)c1cccs1`: the inhibition is 0%.
Regarding `CCOC(=O)NC(=O)CSc1nnc(C)s1`, the inhibition was 4%.
The result for `CC(C)CCNC(=O)C(c1ccco1)N(CC1CCCO1)C(=O)Cn1nnc2ccccc21` (stereo not given) reads 0%; that for `Cc1ccnc(SCCn2c(N3CCCCC3)nc3c2c(=O)n(C)c(=O)n3C)n1`, 0%; that for `CN(C)c1ccc(NC(=O)c2cc3c(=O)n4ccccc4nc3n2C)cc1`, 7%.
The figure for `CCOC(=O)c1[nH]c(C)c(C(=O)Nc2ccccc2C)c1C` is 0%; for `O=C1CCCCCN1CSc1nc2ccccc2s1` it is 0%; for `CCn1cc(C2=NCC(C)O2)c2ccccc21` (stereo not given) it is 2%.
`CC1=NS(=O)(=O)c2cc(Cl)ccc2N1`: the inhibition is 6%.
With `O=S(=O)(Nc1nc2ccccc2nc1NCc1ccco1)c1cccs1`, the inhibition is 2%.
In the case of `NS(=O)(=O)c1cc2c(cc1C(F)(F)F)NC(Cc1ccccc1)NS2(=O)=O` (stereo not given), the inhibition is 0%.
The result for `CCC(=O)Nc1cc(Cl)ccc1N1CCN(C(=O)CC)CC1` reads 0%; that for `COc1cc(OC)cc(-c2nnc(SCC(=O)Nc3cc(C)on3)o2)c1`, 2%.
The result for `CCOC(=O)c1ccc(NC(=O)CSc2ncccn2)cc1` reads 6%.
Take `COc1ccc(-c2nnc(SCC(=O)N3CCCCC3)o2)cc1OC`: the inhibition was 0%.
The result for `CCOC(=O)c1[nH]c2ccc(Br)cc2c1NC(=O)CCN1CCC(C(=O)OCC)CC1` reads 0%; that for `O=C(CN1CCN(Cc2ccccc2F)C1=O)NCc1cccnc1`, 0%.
For `COc1cc2c(cc1OC)C(c1cc(OC)c(OC)c(OC)c1)NCC2` (stereo not given), the inhibition was 0%.
The result for `C=C1[C@@H](C)C2[C@H](Cc3ccccc3)NC(=O)[C@]23OC(=O)CC[C@H](O)CCC[C@H](C)C/C=C/[C@H]3[C@@H]1O` (stereo not given in full) reads 0%.
The figure for `COc1ccccc1C1CC(c2ccc(C)cc2)Nc2ncnn21` (stereo not given) is 3%.
For the molecule `COc1ccc(-c2nc(C#N)c(N3CCN(c4ccccc4)CC3)o2)cc1`, the inhibition is 0%.
The result for `COc1ccc(N2Cc3ccccc3C2)cc1Cl` reads 0%; that for `Cc1nnc(SCc2cccc(Oc3ccccc3)c2)n1N`, 0%.
In the case of `O=c1nc(N2CCCC2)nc(Nc2ccccc2)[nH]1`, the inhibition was 0%.
The figure for `COc1cc2c(cc1NC(=O)CSc1nnc(Cc3cccs3)n1C)oc1ccccc12` is 6%; for `Cc1cc(NS(=O)(=O)c2ccc(Nc3nc(-c4sc(N)nc4C)cs3)cc2)no1` it is 4%.
The result for `CCOC(=O)COc1ccc(S(=O)(=O)N2CCc3ccccc3C2)cc1` reads 0%.
